Reference: the supplement of paper PMC11732987, “Enantioselective OTUD7B fragment discovery through chemoproteomics screening and high-throughput optimisation” (Communications Chemistry, 2025)

Assays:
Assay in all cases: log2 ratio of Biotin-Ahx-Ub-VS probe labelling (fragment/DMSO); higher = less target engagement (more negative = stronger competition), active = hit call of the paper (q ≤ 0.05, log2 ratio ≤ -1)
Conditions in all cases: compound concentration: 200 uM; treatment time: 3 h
USP34 = USP34 (UniProt Q70CQ2)
Procedure, shortened: (§1)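 HEK293T lysate (495 µg per sample, in Tris/CHAPS/IGEPAL buffer with protease inhibitors) was treated in triplicate with fragment at 200 µM or with DMSO for 3 h. It was then treated with Biotin-Ahx-Ub-VS (0.5 µM final) for 1 h. Labelled DUBs were NeutrAvidin-enriched, digested with LysC and trypsin, and run by diaPASEF LC-MS/MS. Spectronaut label-free quantities were global-median-normalised. Values are average log2 ratios fragment/DMSO by unpaired t-test, using proteins with ≥2 unique peptides.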

USP36 = target: T1, USP36 (UniProt Q9P275)
T1 sequence (whole entry): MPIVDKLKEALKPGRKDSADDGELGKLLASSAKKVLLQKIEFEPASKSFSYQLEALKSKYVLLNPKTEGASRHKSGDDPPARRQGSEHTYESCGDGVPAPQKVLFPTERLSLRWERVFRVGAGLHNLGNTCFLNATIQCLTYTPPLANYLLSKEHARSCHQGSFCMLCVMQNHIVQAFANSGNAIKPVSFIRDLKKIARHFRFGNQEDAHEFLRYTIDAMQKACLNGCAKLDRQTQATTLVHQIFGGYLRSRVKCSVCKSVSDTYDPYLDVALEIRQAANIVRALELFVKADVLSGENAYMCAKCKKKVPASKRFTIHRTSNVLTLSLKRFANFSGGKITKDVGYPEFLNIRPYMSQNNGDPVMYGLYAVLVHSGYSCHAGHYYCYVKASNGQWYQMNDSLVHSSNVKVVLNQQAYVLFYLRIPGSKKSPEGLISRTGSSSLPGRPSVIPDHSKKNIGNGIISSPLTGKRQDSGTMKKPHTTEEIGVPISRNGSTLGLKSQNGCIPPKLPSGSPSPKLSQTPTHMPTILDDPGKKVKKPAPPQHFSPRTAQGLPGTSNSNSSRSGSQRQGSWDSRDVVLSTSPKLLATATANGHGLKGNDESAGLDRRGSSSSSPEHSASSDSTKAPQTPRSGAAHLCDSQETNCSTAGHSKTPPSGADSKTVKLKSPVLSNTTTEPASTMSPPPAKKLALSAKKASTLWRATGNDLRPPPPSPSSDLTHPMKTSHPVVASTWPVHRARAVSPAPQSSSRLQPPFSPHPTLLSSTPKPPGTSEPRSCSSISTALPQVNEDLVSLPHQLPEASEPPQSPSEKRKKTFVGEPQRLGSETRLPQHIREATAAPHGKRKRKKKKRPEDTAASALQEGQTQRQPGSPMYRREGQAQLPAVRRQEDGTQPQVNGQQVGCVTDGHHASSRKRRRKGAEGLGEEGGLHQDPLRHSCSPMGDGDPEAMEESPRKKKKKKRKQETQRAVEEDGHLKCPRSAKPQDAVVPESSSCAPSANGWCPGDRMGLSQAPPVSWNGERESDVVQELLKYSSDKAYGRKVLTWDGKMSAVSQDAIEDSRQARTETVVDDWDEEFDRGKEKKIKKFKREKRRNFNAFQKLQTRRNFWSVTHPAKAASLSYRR
Procedure, shortened: as §1

USP38 = target: T2, USP38 (UniProt Q8NB14)
T2 sequence (whole entry): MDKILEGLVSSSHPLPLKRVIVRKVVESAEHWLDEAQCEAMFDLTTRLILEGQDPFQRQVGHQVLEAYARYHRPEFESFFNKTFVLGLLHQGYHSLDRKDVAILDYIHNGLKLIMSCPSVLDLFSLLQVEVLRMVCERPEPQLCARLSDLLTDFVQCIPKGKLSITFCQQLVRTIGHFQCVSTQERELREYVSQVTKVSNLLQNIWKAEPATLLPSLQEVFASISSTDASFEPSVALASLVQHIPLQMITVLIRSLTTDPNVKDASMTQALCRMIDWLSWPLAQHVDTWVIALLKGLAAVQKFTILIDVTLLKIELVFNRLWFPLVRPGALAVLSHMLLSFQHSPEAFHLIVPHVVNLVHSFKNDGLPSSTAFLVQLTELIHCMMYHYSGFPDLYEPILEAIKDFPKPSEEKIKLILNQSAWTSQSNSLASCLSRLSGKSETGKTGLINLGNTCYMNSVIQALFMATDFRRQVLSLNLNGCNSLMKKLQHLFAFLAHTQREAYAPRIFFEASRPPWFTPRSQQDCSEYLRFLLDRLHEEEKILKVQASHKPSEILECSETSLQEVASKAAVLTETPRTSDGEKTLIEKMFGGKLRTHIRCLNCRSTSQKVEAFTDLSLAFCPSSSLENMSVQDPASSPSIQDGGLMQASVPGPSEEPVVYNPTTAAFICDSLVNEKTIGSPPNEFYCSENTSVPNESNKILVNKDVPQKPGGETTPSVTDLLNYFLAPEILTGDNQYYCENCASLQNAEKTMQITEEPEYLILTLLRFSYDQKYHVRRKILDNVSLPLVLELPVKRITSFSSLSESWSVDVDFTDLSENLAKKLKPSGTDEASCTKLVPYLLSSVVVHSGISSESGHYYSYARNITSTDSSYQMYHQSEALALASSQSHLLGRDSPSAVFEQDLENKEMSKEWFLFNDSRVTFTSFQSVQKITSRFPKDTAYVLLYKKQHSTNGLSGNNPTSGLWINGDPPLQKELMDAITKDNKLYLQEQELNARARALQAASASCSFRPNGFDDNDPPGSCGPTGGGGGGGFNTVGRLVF
Procedure, shortened: as §1

USP39 = target: T3, USP39 (UniProt Q53GS9)
T3 sequence (whole entry): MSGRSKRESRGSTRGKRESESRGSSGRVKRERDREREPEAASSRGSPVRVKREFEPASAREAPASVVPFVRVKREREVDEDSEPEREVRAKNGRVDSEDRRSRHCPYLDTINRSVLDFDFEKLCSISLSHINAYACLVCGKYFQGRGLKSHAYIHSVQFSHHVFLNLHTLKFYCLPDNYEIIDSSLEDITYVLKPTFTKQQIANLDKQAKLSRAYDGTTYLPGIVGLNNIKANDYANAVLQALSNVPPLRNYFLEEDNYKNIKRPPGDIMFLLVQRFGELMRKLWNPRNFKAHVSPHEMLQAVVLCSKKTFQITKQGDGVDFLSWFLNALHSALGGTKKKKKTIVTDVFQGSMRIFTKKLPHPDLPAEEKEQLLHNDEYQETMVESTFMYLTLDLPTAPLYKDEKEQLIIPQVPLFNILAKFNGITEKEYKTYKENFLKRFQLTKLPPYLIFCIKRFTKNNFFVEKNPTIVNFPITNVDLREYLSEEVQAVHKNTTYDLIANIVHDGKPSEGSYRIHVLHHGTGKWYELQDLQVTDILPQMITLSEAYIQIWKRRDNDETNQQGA
Procedure, shortened: as §1

USP4 = target: T4, USP4 (UniProt Q13107)
T4 sequence (whole entry): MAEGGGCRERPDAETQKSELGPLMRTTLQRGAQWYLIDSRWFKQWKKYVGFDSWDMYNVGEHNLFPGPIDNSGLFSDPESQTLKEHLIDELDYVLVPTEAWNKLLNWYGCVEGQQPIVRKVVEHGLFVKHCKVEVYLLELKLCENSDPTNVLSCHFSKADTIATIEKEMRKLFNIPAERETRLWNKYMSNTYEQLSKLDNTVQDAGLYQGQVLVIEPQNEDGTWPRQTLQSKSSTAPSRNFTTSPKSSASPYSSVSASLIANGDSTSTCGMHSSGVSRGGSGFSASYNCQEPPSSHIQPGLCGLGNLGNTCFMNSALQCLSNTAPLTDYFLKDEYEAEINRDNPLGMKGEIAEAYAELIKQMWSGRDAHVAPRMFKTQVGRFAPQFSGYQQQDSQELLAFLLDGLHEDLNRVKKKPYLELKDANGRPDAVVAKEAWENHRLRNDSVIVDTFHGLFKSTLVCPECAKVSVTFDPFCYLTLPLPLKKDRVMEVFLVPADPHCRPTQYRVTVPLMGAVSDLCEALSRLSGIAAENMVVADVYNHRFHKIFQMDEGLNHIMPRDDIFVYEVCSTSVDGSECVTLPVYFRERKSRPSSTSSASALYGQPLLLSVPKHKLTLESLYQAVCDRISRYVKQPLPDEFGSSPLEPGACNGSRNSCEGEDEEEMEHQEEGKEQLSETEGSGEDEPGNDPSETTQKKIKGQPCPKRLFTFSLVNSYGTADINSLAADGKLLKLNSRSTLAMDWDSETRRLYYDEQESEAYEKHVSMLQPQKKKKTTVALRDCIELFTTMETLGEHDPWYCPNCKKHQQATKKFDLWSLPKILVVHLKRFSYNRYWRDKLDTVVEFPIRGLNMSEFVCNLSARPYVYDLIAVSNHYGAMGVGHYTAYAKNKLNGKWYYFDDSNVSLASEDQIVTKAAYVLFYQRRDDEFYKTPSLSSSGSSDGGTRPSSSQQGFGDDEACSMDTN
Procedure, shortened: as §1

Measured: log2 ratio of Biotin-Ahx-Ub-VS probe labelling

Chain of USP34 (Q70CQ2 whole entry, the tested form may be a part): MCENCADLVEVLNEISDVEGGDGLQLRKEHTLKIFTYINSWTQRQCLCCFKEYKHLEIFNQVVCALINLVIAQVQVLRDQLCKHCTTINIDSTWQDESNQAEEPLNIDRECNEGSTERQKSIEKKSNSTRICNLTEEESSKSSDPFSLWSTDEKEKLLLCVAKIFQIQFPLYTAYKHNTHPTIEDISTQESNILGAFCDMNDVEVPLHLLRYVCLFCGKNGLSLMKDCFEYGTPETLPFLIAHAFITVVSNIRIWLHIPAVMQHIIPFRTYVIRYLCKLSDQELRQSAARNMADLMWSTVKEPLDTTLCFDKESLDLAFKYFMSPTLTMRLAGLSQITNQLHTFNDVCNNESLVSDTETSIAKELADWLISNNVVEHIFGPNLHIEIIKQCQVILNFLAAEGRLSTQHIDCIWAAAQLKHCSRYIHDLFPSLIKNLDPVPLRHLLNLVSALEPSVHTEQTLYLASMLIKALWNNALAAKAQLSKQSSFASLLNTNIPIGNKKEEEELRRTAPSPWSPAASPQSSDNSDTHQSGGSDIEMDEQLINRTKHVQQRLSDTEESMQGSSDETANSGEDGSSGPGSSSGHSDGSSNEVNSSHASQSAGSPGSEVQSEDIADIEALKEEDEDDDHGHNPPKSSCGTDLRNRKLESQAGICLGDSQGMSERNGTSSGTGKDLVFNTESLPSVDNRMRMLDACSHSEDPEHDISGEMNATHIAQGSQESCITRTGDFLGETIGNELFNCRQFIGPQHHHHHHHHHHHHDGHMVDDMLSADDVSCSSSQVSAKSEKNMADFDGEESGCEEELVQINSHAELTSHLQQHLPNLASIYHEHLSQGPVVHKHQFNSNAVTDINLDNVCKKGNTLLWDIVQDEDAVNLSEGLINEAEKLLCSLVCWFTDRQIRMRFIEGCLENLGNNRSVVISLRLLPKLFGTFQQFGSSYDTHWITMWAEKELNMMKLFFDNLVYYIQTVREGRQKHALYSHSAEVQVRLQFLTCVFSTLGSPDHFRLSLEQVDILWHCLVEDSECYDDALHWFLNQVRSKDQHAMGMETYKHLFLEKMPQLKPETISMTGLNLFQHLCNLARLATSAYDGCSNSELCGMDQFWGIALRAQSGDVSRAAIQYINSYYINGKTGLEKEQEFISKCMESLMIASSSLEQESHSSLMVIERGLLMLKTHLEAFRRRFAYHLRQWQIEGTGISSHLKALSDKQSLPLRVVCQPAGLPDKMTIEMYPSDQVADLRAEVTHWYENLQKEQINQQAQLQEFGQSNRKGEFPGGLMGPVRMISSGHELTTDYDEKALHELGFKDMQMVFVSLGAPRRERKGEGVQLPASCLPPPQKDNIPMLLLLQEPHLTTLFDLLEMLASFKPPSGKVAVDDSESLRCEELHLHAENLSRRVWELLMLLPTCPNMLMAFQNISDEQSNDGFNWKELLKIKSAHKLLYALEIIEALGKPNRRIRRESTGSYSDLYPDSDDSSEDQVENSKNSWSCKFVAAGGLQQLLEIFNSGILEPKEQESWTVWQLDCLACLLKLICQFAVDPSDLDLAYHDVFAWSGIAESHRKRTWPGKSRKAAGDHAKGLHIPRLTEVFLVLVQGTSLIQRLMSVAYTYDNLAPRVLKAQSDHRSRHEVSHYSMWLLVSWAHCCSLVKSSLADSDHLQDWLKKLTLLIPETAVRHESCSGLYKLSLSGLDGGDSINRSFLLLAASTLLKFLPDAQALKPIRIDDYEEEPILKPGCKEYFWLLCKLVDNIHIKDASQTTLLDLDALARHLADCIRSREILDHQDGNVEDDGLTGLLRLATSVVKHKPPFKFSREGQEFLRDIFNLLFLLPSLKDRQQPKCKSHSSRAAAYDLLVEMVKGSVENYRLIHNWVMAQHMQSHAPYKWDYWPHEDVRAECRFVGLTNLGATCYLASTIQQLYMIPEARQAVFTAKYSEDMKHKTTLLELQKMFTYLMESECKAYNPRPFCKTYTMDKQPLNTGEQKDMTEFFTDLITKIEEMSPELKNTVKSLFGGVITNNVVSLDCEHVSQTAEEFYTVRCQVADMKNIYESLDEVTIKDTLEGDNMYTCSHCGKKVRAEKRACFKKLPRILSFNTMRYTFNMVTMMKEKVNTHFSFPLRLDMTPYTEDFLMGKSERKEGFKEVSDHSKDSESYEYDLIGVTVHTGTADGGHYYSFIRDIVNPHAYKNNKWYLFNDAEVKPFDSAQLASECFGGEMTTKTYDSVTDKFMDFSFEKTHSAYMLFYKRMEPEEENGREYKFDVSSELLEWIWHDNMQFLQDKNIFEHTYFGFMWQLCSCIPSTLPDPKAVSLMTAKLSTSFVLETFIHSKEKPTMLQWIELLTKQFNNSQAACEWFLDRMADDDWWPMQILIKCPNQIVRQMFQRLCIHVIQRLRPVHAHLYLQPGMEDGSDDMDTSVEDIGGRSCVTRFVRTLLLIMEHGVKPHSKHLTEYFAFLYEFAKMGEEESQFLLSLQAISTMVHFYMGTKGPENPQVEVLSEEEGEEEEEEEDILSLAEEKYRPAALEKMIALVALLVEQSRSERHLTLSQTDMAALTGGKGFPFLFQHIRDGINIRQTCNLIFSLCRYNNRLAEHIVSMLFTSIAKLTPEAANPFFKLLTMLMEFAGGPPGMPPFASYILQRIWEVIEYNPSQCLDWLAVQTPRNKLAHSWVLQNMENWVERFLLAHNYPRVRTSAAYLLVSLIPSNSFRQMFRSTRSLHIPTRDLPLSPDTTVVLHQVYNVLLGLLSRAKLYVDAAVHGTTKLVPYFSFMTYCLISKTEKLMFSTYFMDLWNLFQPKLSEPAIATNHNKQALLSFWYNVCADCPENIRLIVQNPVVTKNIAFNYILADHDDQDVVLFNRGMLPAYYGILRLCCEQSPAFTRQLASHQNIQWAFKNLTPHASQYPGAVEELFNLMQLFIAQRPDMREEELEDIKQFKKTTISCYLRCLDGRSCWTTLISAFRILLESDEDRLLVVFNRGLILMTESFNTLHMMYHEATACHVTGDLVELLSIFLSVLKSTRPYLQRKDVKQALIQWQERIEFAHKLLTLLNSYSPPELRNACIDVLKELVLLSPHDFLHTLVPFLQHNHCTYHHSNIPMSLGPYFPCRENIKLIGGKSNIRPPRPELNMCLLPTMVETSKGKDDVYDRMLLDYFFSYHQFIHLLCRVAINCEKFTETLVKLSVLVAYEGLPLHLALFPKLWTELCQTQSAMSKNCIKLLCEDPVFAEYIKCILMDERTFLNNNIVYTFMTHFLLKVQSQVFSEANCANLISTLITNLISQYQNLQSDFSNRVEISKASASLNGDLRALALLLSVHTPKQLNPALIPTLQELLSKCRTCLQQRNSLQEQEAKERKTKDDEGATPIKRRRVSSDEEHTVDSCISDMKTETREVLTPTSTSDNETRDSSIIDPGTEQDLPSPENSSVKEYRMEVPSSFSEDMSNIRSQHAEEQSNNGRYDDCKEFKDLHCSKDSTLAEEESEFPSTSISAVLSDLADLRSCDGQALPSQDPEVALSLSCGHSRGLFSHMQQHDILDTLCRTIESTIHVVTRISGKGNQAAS

Cc1cccc2nc(CCNC(=O)CCl)cn12.Cl
inactive: USP34 -0.19 | USP36 -0.179 | USP38 -0.0583 | USP39 0.203 | USP4 -0.184
